Measurements: PubChem BioAssay AID1159580 (chemical genetic matrix, 2015)
Values joined by “and” are separate entries in the source; they are usually repeats but may differ in a detail not shown here. Identical values can stand only once. Hit rate of the full screen: of about 5,500 compounds, about 2,000 (36%) were called active. About 18% were inconclusive and are not listed. No stated cut-off is given here; in the data, active means normalized growth mostly below about 0.91 (no sharp cut-off); inconclusive means no clear call, values can overlap the other calls; inactive means mostly above about 0.92. Some of the results follow.

Assay: chemical genetic growth profiling, strain panel (AID 1159580);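 further: tested at 20 µM; growth read once vehicle control cultures reached saturation at 30 °C; 1 = growth at the plate median or of vehicle wells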
Settings: S. cerevisiae deletion strains, growth OD

Measured: normalized growth

O=C(O)c1ccc(S(=O)(=O)N(Cl)Cl)cc1
inactive: locus YAL013W, strain DEP1, stronger effect = lower value 1 | locus YAL021C, strain ccr4, stronger effect = lower value 1 | locus YAL026C, strain drs2, stronger effect = lower value 0.962 | locus YAL030W, strain snc1, stronger effect = lower value 0.994 | locus YBL061C, strain skt5, stronger effect = lower value 0.975 | locus YBR009C, strain hhf1, stronger effect = lower value 0.925 | locus YBR021W, strain FUR4, stronger effect = lower value 0.987 | locus YBR023C, strain chs3, stronger effect = lower value 1 | locus YBR171W, strain sec66, stronger effect = lower value 0.969 | locus YBR229C, strain ROT2, stronger effect = lower value 1 | locus YBR231C, strain swc5, stronger effect = lower value 0.995 | locus YBR279W, strain paf1, stronger effect = lower value 0.992 | locus YCL011C, strain gbp2, stronger effect = lower value 0.977 | locus YCL016C, strain dcc1, stronger effect = lower value 1 | locus YCL029C, strain bik1, stronger effect = lower value 1.01 | locus YCL061C, strain MRC1, stronger effect = lower value 0.933 | locus YCL069W, strain vba3, stronger effect = lower value 0.988 | locus YCR088W, strain abp1, stronger effect = lower value 0.998 | locus YDL005C, strain med2, stronger effect = lower value 0.996 | locus YDL035C, strain GPR1, stronger effect = lower value 0.989 | locus YDL040C, strain nat1, stronger effect = lower value 0.992 | locus YDL074C, strain BRE1, stronger effect = lower value 0.98 | locus YDL101C, strain DUN1, stronger effect = lower value 1 | locus YDL185W, strain tfp1, stronger effect = lower value 1.01 | locus YDL192W, strain arf1, stronger effect = lower value 1.03 | locus YDR001C, strain nth1, stronger effect = lower value 0.978 | locus YDR069C, strain doa4, stronger effect = lower value 1.02 | locus YDR101C, strain arx1, stronger effect = lower value 1.02 | locus YDR137W, strain rgp1, stronger effect = lower value 1.01 | locus YDR150W, strain NUM1, stronger effect = lower value 1 | locus YDR159W, strain sac3, stronger effect = lower value 0.98 | locus YDR162C, strain NBP2, stronger effect = lower value 1 | locus YDR195W, strain ref2 0.996 | locus YDR297W, strain sur2, stronger effect = lower value 0.988 | locus YDR318W, strain mcm21, stronger effect = lower value 1.01 | locus YDR334W, strain swr1, stronger effect = lower value 0.97 | locus YDR335W, strain msn5, stronger effect = lower value 0.987 | locus YDR388W, stronger effect = lower value 1.02 | locus YDR392W, strain spt3, stronger effect = lower value 0.939 | locus YDR502C, strain sam2, stronger effect = lower value 1.04 | locus YEL003W, strain gim4, stronger effect = lower value 0.964 | locus YEL037C, strain rad23, stronger effect = lower value 0.962 | locus YEL061C, strain CIN8 (second series), stronger effect = lower value 0.975 | locus YEL061C, strain CIN8, stronger effect = lower value 1 | locus YER015W, strain faa2, stronger effect = lower value 1 | locus YER016W, strain bim1, stronger effect = lower value 0.997 | locus YER110C, stronger effect = lower value 1.03 | locus YER111C, strain swi4, stronger effect = lower value 0.982 | locus YER155C, strain BEM2 (second series), stronger effect = lower value 0.979 | locus YER155C, strain BEM2, stronger effect = lower value 0.992 | locus YER167W, strain BCK2, stronger effect = lower value 1 | locus YFR010W, strain ubp6, stronger effect = lower value 0.959 | locus YGL078C, strain dbp3, stronger effect = lower value 1.03 | locus YGL086W, strain mad1, stronger effect = lower value 0.991 | locus YGL167C, strain pmr1, stronger effect = lower value 0.973 | locus YGL173C, strain kem1, stronger effect = lower value 0.982 | locus YGL227W, strain vid30, stronger effect = lower value 0.996 | locus YGL240W, strain doc1, stronger effect = lower value 1.02 | locus YGL248W, strain PDE1, stronger effect = lower value 1 | locus YGL253W, strain hxk2, stronger effect = lower value 0.999 | locus YGR078C, strain PAC10, stronger effect = lower value 0.998 | locus YGR135W, strain pre9, stronger effect = lower value 1.01 | locus YGR252W, strain gcn5, stronger effect = lower value 0.971 | locus YHR013C, strain ard1, stronger effect = lower value 1.01 | locus YHR027C, strain rpn1, stronger effect = lower value 0.993 | locus YHR030C, strain SLT2, stronger effect = lower value 0.999 and 0.973 | locus YHR079C, strain IRE1 (second series), stronger effect = lower value 1.02 | locus YHR079C, strain IRE1, stronger effect = lower value 0.973 | locus YHR094C, strain hxt1, stronger effect = lower value 1.03 | locus YHR129C, strain ARP1, stronger effect = lower value 0.996 | locus YHR142W, strain chs7, stronger effect = lower value 0.971 | locus YHR200W, strain rpn10, stronger effect = lower value 1.03 | locus YIL066C, strain RNR3, stronger effect = lower value 1 | locus YIL073C, strain SPO22, stronger effect = lower value 1.03 | locus YIL125W, strain kgd1, stronger effect = lower value 1.01 | locus YIR030C, strain dcg1, stronger effect = lower value 1.03 | locus YJL092W, strain hpr5, stronger effect = lower value 0.987 | locus YJL095W, strain BCK1 (second series), stronger effect = lower value 0.991 | locus YJL095W, strain BCK1, stronger effect = lower value 1 and 0.969 | locus YJL115W, strain asf1, stronger effect = lower value 0.969 | locus YJL129C, strain trk1, stronger effect = lower value 0.996 | locus YJL134W, strain LCB3, stronger effect = lower value 1 | locus YJL154C, strain vps35, stronger effect = lower value 0.985 | locus YJL164C, strain tpk1, stronger effect = lower value 0.954 | locus YJL166W, strain qcr8, stronger effect = lower value 1.01 | locus YJL168C, strain set2, stronger effect = lower value 1.02 | locus YJL187C, strain SWE1 (second series), stronger effect = lower value 0.998 | locus YJL187C, strain SWE1, stronger effect = lower value 0.994 | locus YJR043C, strain POL32, stronger effect = lower value 0.982
